Holding throughout (assay): NCI-60 one-dose screen, 48 h (100 = growth as untreated, 0 = no growth, -100 = all killed)
One assay deals with HCT-15 colon. As to conditions: 10 µM.
The subject of another assay is HT29 colon. As to conditions: 10 µM.
In a further assay the test system is SNB-75 CNS. As to conditions: 10 µM.
The test system of the next assay is SNB-19 CNS. As to conditions: 10 µM.
For another assay, the system named is U251 CNS. Conditions: 10 µM unless noted.
The test system of the next assay is PC-3 prostate. Conditions: 10 µM.
Another assay concerns UACC-62 melanoma. Conditions: 10 µM.
For another assay, the system named is LOX IMVI melanoma. As to conditions: 10 µM unless noted.
Another assay relates to SK-MEL-28 melanoma. Conditions: 10 µM.
For another assay, the system named is SK-MEL-2 melanoma. Conditions: 10 µM.
A further assay has as its system EKVX NSCLC. Conditions: 10 µM.
The test system of a further assay is UO-31 renal. Conditions: 10 µM.
In another assay the test system is TK-10 renal. Conditions: 10 µM.
The subject of another assay is ACHN renal. As to conditions: 10 µM.
Another assay deals with CAKI-1 renal. Conditions: 10 µM.
In a further assay the test system is A498 renal. Conditions: 10 µM.
A further assay has as its system CCRF-CEM leukemia. As to conditions: 10 µM.
Another assay relates to MOLT-4 leukemia. As to conditions: 10 µM.
The next assay concerns SN12C renal. Conditions: 10 µM.

Where “and” joins values, the source holds several entries; their conditions need not be identical. Equal values may be shown once. About 83,000 compounds went through this panel and 20% of them were active in at least one assay; those are over-represented in the sample as a whole.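 Percent growth is the endpoint: 0 to 100 indicates growth inhibition (40 means 60% inhibition), 0 means no net growth, and negative values indicate cell death.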 Calls of active or inactive are those of the source. The calls were made as follows: active = growth percent below 10; inactive = the rest.

Regarding `CCCC1CCC(=C2C(=O)CCC2=O)O1` (stereo not given), the growth is 105% (inactive) and 92% (inactive) with HCT-15 colon; 94.2% (inactive) and 97.4% (inactive) in the assay on HT29 colon; 81.8% (inactive) and -17.8% (active) in the assay on SNB-75 CNS; 99.7% (inactive) and 98.9% (inactive) with SNB-19 CNS; 102% (inactive) and 98.5% (inactive) with U251 CNS; 95.1% (inactive) and 103% (inactive) in the assay with PC-3 prostate. Also, the growth with UACC-62 melanoma was 86.8% (inactive) and 93.7% (inactive); in the assay with LOX IMVI melanoma, 94.5% (inactive) and 97.6% (inactive); with SK-MEL-28 melanoma, 103% (inactive); in the assay on SK-MEL-2 melanoma it was 116% (inactive) and 125% (inactive); in the assay on EKVX NSCLC, 86.2% (inactive) and 101% (inactive); in the assay on UO-31 renal, 84.8% (inactive) and 96.3% (inactive). Further, the growth is 98.2% (inactive) and 118% (inactive) with TK-10 renal; 95.7% (inactive) and 96.2% (inactive) with ACHN renal; 93.9% (inactive) and 90.5% (inactive) in the assay on CAKI-1 renal; 108% (inactive) and 105% (inactive) with A498 renal; 123% (inactive) and 99.8% (inactive) in the assay with CCRF-CEM leukemia; 134% (inactive) and 120% (inactive) in the assay with MOLT-4 leukemia.
`CCCCCCCCCCCCCCCCCCOCC(COP(=O)([O-])OCC[N+](C)(C)C)OC` (stereo not given): the growth was 61% (inactive) with HCT-15 colon; 37.7% (inactive) in the assay with HT29 colon; 84.4% (inactive) with SNB-75 CNS; 80.8% (inactive) in the assay with SNB-19 CNS; 72.4% (inactive) with U251 CNS; 29.5% (inactive) with PC-3 prostate. Further, the growth was 73.3% (inactive) in the assay with UACC-62 melanoma; 84.6% (inactive) in the assay on LOX IMVI melanoma; 101% (inactive) in the assay on SK-MEL-2 melanoma; 119% (inactive) in the assay on EKVX NSCLC; 89.7% (inactive) with SN12C renal; 94.9% (inactive) in the assay on UO-31 renal. Further, the growth in the assay with TK-10 renal was 64% (inactive); with ACHN renal, 93.7% (inactive); in the assay with CAKI-1 renal it was 69% (inactive); in the assay with CCRF-CEM leukemia it was 63.9% (inactive); with MOLT-4 leukemia, 89.4% (inactive).
For `COc1ccc(CC(=O)c2ccc(O)cc2O)cc1`, the growth was 131% (inactive) in the assay on HCT-15 colon; 112% (inactive) in the assay on HT29 colon; 111% (inactive) in the assay with SNB-75 CNS; 121% (inactive) in the assay with SNB-19 CNS; 116% (inactive) with U251 CNS; 109% (inactive) in the assay on PC-3 prostate. For the same compound, the growth is 120% (inactive) in the assay with UACC-62 melanoma; 108% (inactive) in the assay with LOX IMVI melanoma; 139% (inactive) with SK-MEL-28 melanoma; 104% (inactive) in the assay with EKVX NSCLC; 98.5% (inactive) with UO-31 renal; 122% (inactive) with TK-10 renal. The growth in the assay with ACHN renal was 118% (inactive); with A498 renal it was 128% (inactive); in the assay on CCRF-CEM leukemia it was 104% (inactive).
Turning to `N=S(c1ccccc1[N+](=O)[O-])c1ccccc1[N+](=O)[O-]`, the growth in the assay on HCT-15 colon was -49.6% (active); with HT29 colon, -32.7% (active); in the assay on SNB-19 CNS it was 108% (inactive); with U251 CNS, 84.5% (inactive); in the assay on PC-3 prostate, 89.4% (inactive); with UACC-62 melanoma, 67.9% (inactive). Moreover, the growth in the assay with LOX IMVI melanoma was 3.28% (active); in the assay on SK-MEL-28 melanoma, 77.5% (inactive); in the assay with SK-MEL-2 melanoma, 89.2% (inactive); with EKVX NSCLC, 85.8% (inactive); with UO-31 renal it was 5.99% (active); in the assay with TK-10 renal, 22.4% (inactive). The growth is 2.38% (active) in the assay on ACHN renal; 85.5% (inactive) with CAKI-1 renal; 107% (inactive) with A498 renal; 7.69% (active) with CCRF-CEM leukemia; 98.9% (inactive) in the assay with MOLT-4 leukemia.
Turning to `CC1=CC(C)=Nc2ccc(Cl)cc2N1`, the growth with HCT-15 colon is 113% (inactive); in the assay on HT29 colon it was 119% (inactive); in the assay on SNB-75 CNS, 90.4% (inactive); in the assay with SNB-19 CNS it was 106% (inactive); in the assay with U251 CNS, 101% (inactive); with PC-3 prostate, 91.9% (inactive). In addition, the growth in the assay on UACC-62 melanoma was 103% (inactive); with LOX IMVI melanoma, 91.4% (inactive); in the assay with SK-MEL-28 melanoma, 124% (inactive); in the assay with SK-MEL-2 melanoma it was 109% (inactive); in the assay with EKVX NSCLC it was 108% (inactive); with UO-31 renal it was 85.9% (inactive). For the same compound, the growth with TK-10 renal is 117% (inactive); in the assay on ACHN renal, 105% (inactive); in the assay on CAKI-1 renal, 89.8% (inactive); in the assay on A498 renal, 106% (inactive); in the assay on CCRF-CEM leukemia it was 93.9% (inactive); with MOLT-4 leukemia it was 97.5% (inactive).
As to `CO[C@H](C(=O)[C@@H](O)[C@@H](C)O)[C@@H]1Cc2cc3cc(OC4CC(OC5CC(O)C(O)C(C)O5)C(O)C(C)O4)c(C)c(O)c3c(O)c2C(=O)[C@H]1OC1CC(OC2CC(OC3CC(C)(O)C(O)C(C)O3)C(O)C(C)O2)C(O)C(C)O1` (stereo not given in full), the growth in the assay on HCT-15 colon is 6.74% (active); with HT29 colon it was 0.182% (active); in the assay on SNB-75 CNS it was -56.9% (active); with SNB-19 CNS, 13.3% (inactive); with U251 CNS it was 9.37% (active); in the assay on PC-3 prostate, 10.5% (inactive). Also, the growth with UACC-62 melanoma was -58.6% (active); in the assay on LOX IMVI melanoma, 7.02% (active); in the assay on SK-MEL-2 melanoma, -43.9% (active); in the assay with EKVX NSCLC it was 16.8% (inactive); with SN12C renal, 24.8% (inactive); in the assay on UO-31 renal it was -4.43% (active). Also, the growth is 9.9% (active) with TK-10 renal; 3.72% (active) in the assay with ACHN renal; 17.2% (inactive) in the assay with CAKI-1 renal; 3.86% (active) in the assay on CCRF-CEM leukemia; 6.22% (active) with MOLT-4 leukemia.
For `CCCCCCCCCCSC(=N)N`, the growth was -4.11% (active) with HCT-15 colon; -27.7% (active) with HT29 colon; 80.7% (inactive) in the assay with SNB-75 CNS; 66.8% (inactive) with SNB-19 CNS; 5.37% (active) in the assay with U251 CNS; 59% (inactive) in the assay with PC-3 prostate. Further, the growth in the assay with UACC-62 melanoma is -35% (active); in the assay on LOX IMVI melanoma, 47.8% (inactive); with SK-MEL-28 melanoma, 89.3% (inactive); in the assay with SK-MEL-2 melanoma, 61.9% (inactive); with EKVX NSCLC it was 92.1% (inactive); in the assay with UO-31 renal, 53.4% (inactive). For the same compound, the growth in the assay on TK-10 renal is 60% (inactive); in the assay on ACHN renal it was 50.1% (inactive); with CAKI-1 renal, 46.4% (inactive); in the assay on A498 renal it was 95.1% (inactive); with CCRF-CEM leukemia it was 51.3% (inactive); in the assay on MOLT-4 leukemia, 15.2% (inactive).

Source of the values: PubChem BioAssay (NCI).
